Out of some 2,100 compounds screened, about 670 (32%) were called active. Roughly 50% stayed inconclusive and do not appear here. Calls follow the shape of the dose curve; as a rule, active = well fitted inhibition curve with a large enough effect; inconclusive = small, poorly fitted or top-dose-only effect; inactive = no such curve, though single readings can be large or run the other way. Some of the results follow.
Test: CMV-Luciferase Counterscreen for Inhibitors of ATXN expression; also: nearly all actives have a fitted effect of over 55% in size
Details: HEK-293 CMV-luciferase reporter, luminescence, 24 h; series mostly up to 57.5 µM
From the text: PI: Daniel Scoles Ph.D. University of Utah School of Medicine, Salt Lake City, Utah MLPCN Grant: NS073009 Spinocerebellar ataxia type 2 (SCA2) is a multisystem neurodegenerative disease caused by a dominantly acting mutation leading to expansion of a polyQ domain in the ataxin-2 protein (ATXN2). SCA2 patients develop progressive ataxia and later lose function in other neuronal systems. Prominent parkinsonian signs develop in some patients. Like many neurodegenerative disorders, no symptomatic or disease-modifying treatments are known. The primary objective of the proposed research is to identify compounds inhibiting ATXN2 expression and to test them for efficacy in SCA2 mouse models. We have developed a cell-based assay paired with an in vivo mouse model using identical luciferase expression constructs. This approach takes advantage of an ATXN2-luciferase transgene, with the luciferase gene flanked by the upstream and downstream portions of the ATXN2 gene. Here we describe a 5-7 dose quantitative high thoroughput screen (qHTS) for compounds lowering ATXN2 expression. We screened the NIH Molecular Libraries Small Molecule Repository (MLSMR) and NCGC's mechanistically annotated (MIPE) and drug repurposing (NPC) collections of compounds for lowering expression of an ATXN2-luciferase reporter in HEK-293 cells. The assay is a multiplexed cell viability assay to ensure target reduction in the absence of cytotoxicity. Secondary qHTS assays included a CMV-luciferase reporter expressed in HEK-293 cells as well as a biochemical assay using recombinant luciferase to detect inhibitors of the reporter enzyme. Compounds that inhibit ATXN2 expression but is not cytotoxic were selected for confirmatory and secondary screens.
PROTOCOL TABLE (as described by Inglese J, Shamu CE and Guy RK. 2007) SEQUENCE No. (e.g., 1, 2, 3, etc.); PARAMETER (e.g., Cells, Incubation, Reagent, etc.); VALUE; DESCRIPTION. 1; Cells; 4 uL; white, solid bottom, 1536-well Greiner assay plate. 2; Incubation; 2 hr; 37 degree C in 5% humidified CO2. 3; Compounds; 23 nL; Kalypsis pintool (Wako USA) equipped with a 1536-well pin head. 4; Incubation; 24 hr; 37 degree C in 5% humidfified CO2. 5; Reagent; 1 uL; Gly-Phe-7-Amino-4-trifluoromethylcoumarin. 6; Incubation; 30 min; 37 degree C in 5% humidfified CO2. 7; Detection; Fluorescence; Viewlux plate reader (PerkinElmer). 8; Reagent; 3 uL; SteadyGlo luciferase solution (Promega). 9; Incubation; 5 min; room temperature. 10; Detection; Luminescence; ViewLux plate reader (PerkinElmer). NOTES (numbers refer to Sequence numbers above) 1. HEK-293 cells expressing CMV-luciferase reporter (designated as SC cells) were suspended in phenol-red free DMEM and dispensed in assay plates using a Multidrop Combi dispenser (Thermo Fisher Scientific). 2. Assay plates were incubated. Evaporation was prevented by covering assay plates with metal lids containing holes to allow gas diffusion. 3. Compounds were added in a dose response manner with the final concentrations of 57, 11.4, 2.28, 0.46, 0.091, 0.018, 0.0037 uM. Vehicle-only plates, with DMSO being pin-transferred to columns 5-48, were inserted uniformly at the beginning and the end of each library to monitor and record any shifts in assay performance. 5. 125 uM Gly-Phe-7-Amino-4-trifluoromethylcoumarin (MP Biomedicals) working concentration was used at a final concentration of 25 uM. 7. To assess cell viability; the assay plates were read using the ViewLux high-throughput CCD imager (PerkinElmer), wherein single end-point fluorescence measurement was acquired (excitation 405/10; emission 540/25 nm). 8. Detection reagent SteadyGlo Luciferase (Promega) was added to the assay plate. 10. Luminescence is then measured on the ViewLux imager equipped with a clear emission filter using a 2 sec exposure. […]
% is scaled to controls: 0 for no effect and ±100 for the full control effect; potency is read from the fitted curve at half-maximal effect.

SMILES	Potency	activity change, negative = inhibition
CN(C)CCNC(=O)c1cccc2nc3cccc(F)c3nc12	10 µM (active)	
Cc1cc(OCC(=O)NC(C)c2ccccc2)ccc1[N+](=O)[O-] (configuration not stated)		-19.4% [at 11.4 µM] (inactive)
COc1ccc(O)c(/C=N/NC(=O)CCC(=O)Nc2cccc(C)c2)c1	10 µM (active)	
Cc1c(N/N=C(\C#N)C(=O)c2ccccc2)c(=O)n(-c2ccccc2)n1C	3.98 µM (active)	
ClC(Cl)(Cl)c1nc2ccccc2n2nncc12		-25.9% [at 11.4 µM] (inactive)
N#C/C(=C\C=C\c1ccccc1[N+](=O)[O-])C(=O)NCc1ccccc1	3.16 µM (active)	
Cc1cc(C)n(-c2nc(Nc3ccccc3C(F)(F)F)nc(-n3nc(C)cc3C)n2)n1	1.78 µM (active)	
COc1ccc(-c2cc(NC=O)c3ncc(-c4cccc(C(=O)NCCN(C)C)c4)n3c2)cc1	inactive	
N#C/C(=C\c1ccc([N+](=O)[O-])o1)c1nc2ccccc2[nH]1	22.4 µM (active)	
Cc1nnc(SCC(N)=O)n1CC1CCCO1 (configuration not stated)	inactive	
O=C(Nc1ccc(Cl)c(Cl)c1)c1cccc(S(=O)(=O)NCc2cccnc2)c1	1.58 µM (active)	
CCN(CC)S(=O)(=O)c1cccc(C(=O)N/N=C(\C)c2ccc(O)cc2O)c1	4.47 µM (active)	
CN(C)CCNc1cccc2sc3ccc(O)cc3c(=O)c12	14.1 µM (active)	
O=C(Nc1nc(NC(=O)c2ccco2)n(-c2ccccc2)n1)c1ccccc1	6.31 µM (active)	
Nc1c(C(=O)NCc2ccccc2)c2nc3ccccc3nc2n1-c1ccc2c(c1)OCO2		26.3% [at 11.4 µM] (inactive)
Cc1ccc2nc(NC(=O)/C=C/c3ccc4c(c3)OCO4)sc2c1	inactive	
Cc1ccc2c(Cl)cc(Cl)c(O)c2n1	8.91 µM (active)	
O=C(COc1ccc(Br)cc1CO)Nc1ccc(S(=O)(=O)N2CCCCC2)cc1	17.8 µM (active)	
COc1ccccc1NCC(=O)N/N=C/c1c(O)ccc2ccccc12	3.16 µM (active)	
O=C(Nc1nc2cc(Cl)ccc2s1)C1CCCN(S(=O)(=O)c2cccc3cccnc23)C1 (configuration not stated)	25.1 µM (active)	
Cc1c(Cl)c([N+](=O)[O-])nn1Cc1ccc(C(=O)N/N=C\c2cc(Cl)ccc2O)o1	0.631 µM (active)	
c1ccc(CNc2nc(-c3ccccn3)nc3ccccc23)cc1	4.47 µM (active)	
COc1cccc2c1C(=O)C=C(C)C2=O	22.4 µM (active)	

SMILES	Potency	activity change, negative = inhibition
C=CCn1cnc2c(c1=O)c1nc3ccccc3nc1n2/N=C/c1cc(OC)c(OC)c(OC)c1	inactive	
CC1CCCCN1C(=O)C1CCN(c2nc(-c3ccccc3)nc3c2CCC3)CC1 (configuration not stated)	22.4 µM (active)	
Cc1cc(Cl)ccc1-c1cc2nc(NCCCN(C)C)n(C)c(=O)c2s1		5.92% [at 11.4 µM] (inactive)
O=C1/C(=C/c2ccc([N+](=O)[O-])cc2)C=C(c2ccccc2)N1c1ccc(O)cc1	3.98 µM (active)	
COc1cc(C#Cc2c(-c3cncn3C)n(C)c3ccc(-c4cnc(OC)nc4)cc23)cc(OC)c1	3.55 µM (active)	
O=C(c1ccc(F)cc1F)C1CCN(c2ccc([N+](=O)[O-])cn2)CC1	4.47 µM (active)	
Cc1cc(C)c2nc(NNC(=O)c3ccc(S(=O)(=O)N4CCc5ccccc5C4)cc3)sc2c1	3.16 µM (active)	
CCCCSc1nc(C)cc(SCC(=O)N/N=C/c2cccc(OC)c2O)n1	1 µM (active)	
O=C1C(SCCO)=C(SCCO)C(=O)c2ccccc21	8.91 µM (active)	
CC(=O)Nc1ccc(N(CC(O)Cn2c3ccccc3c3ccccc32)S(=O)(=O)c2ccc(C)cc2)cc1 (configuration not stated)	20 µM (active)	
COc1ccc(CC(=O)Nc2nc(-c3ccc(F)c(F)c3)cs2)cc1OC	6.31 µM (active)	
O=C(Nc1nnc(C2CC2)o1)c1ccc(S(=O)(=O)N2CCCc3ccccc32)cc1	7.08 µM (active)	
C=C(C)Cn1c(SCC(=O)N/N=C/c2c(O)ccc3ccccc23)nc2ccccc2c1=O	22.4 µM (active)	
COc1ccc(S(=O)(=O)N(C)C)cc1NC(=O)C1CCN(c2ncnc3sc(C)c(C)c23)CC1	10 µM (active)	
Cc1c(N=C2C=CC(=O)c3ccccc32)c(=O)n(-c2ccccc2)n1C	31.6 µM (active)	
COc1cc2c3nnc(-c4ccc(F)cc4)c-3cn(Cc3ccc(C)cc3)c2cc1OC	inactive	
COc1cccc(/C=N/NC(=O)c2cc(-c3ccccn3)nc3ccccc23)c1O	2.82 µM (active)	
C/C(=N\N=C(N)N)c1ccc(Cl)cc1Cl	inactive	
COc1ccc(F)cc1-c1cc(NC=O)c2ncc(-c3cccc(C(=O)N(C)C)c3)n2c1		-8.79% [at 11.4 µM] (inactive)
CN(C)CCCNc1nc2cc(-c3ccc(F)cc3)sc2c(=O)n1C	inactive	
O=C(N/N=C/c1c(O)n(Cc2ccccc2)c(=O)c2ccccc12)c1cccnc1	12.6 µM (active)	
CC1CCCCN1S(=O)(=O)c1ccc(C(=O)Nc2nnc(-c3ccncc3)o2)cc1 (configuration not stated)	8.91 µM (active)	
Cc1cc(Br)c(OCc2ccc(C(=O)N/N=C3\CC4CC=CC34)cc2)c(Br)c1 (configuration not stated)	28.2 µM (active)	

SMILES	Potency	activity change, negative = inhibition
CCc1nc(N)nc(N)c1-c1ccc(N(C)Cc2ccccc2)c([N+](=O)[O-])c1	0.501 µM (active)	
Cc1ccc2[nH]c(=O)c(CN(CCCN(C)C)C(=O)Nc3cccc(Cl)c3)cc2c1	inactive	
O=C(c1ccco1)N1CCCC(c2nc(-c3ccc(S(=O)(=O)NCc4ccccc4)cc3)no2)C1 (configuration not stated)	11.2 µM (active)	
Cc1cccc2sc(NNC(=O)c3ccc(S(=O)(=O)N4CCCC(C)C4)cc3)nc12 (configuration not stated)	4.47 µM (active)	
Nc1ccc2c(c1)OC1(CCCC1)O2		-27.3% [at 11.4 µM] (inactive)
COCCNc1nc(-c2cc(C)n(CCc3ccc(OC)cc3)c2C)cs1	inactive	
CCN(CC)c1ccc(/C=N/NC(=O)c2cccc(S(=O)(=O)N3CCOCC3)c2)c(O)c1	0.891 µM (active)	
Nc1ccc2cc3[nH]c4cc(N)ccc4c3nc2c1		-29.2% [at 11.4 µM] (inactive)
COc1cc2c3nnc(-c4ccc(F)cc4)c-3cn(Cc3ccc(F)cc3)c2cc1OC		-11.8% [at 11.4 µM] (inactive)
COc1ccc(-c2c[n+]3c(n2-c2ccc(C)cc2)CCCCC3)cc1	6.31 µM (active)	
CN(C)CCCNC(=O)/C=C/c1ccc(OCc2c(F)cccc2Cl)cc1	inactive	
OCCN(Cc1ccccc1)CC(O)COc1ccc(-c2ccccc2)cc1 (configuration not stated)	inactive	
COc1ccc(C(=O)NC(=S)NNC(=O)c2c(-c3ccccc3)noc2C)cc1OC	10 µM (active)	
O=C(c1cnc(N2CCN(c3ccccn3)CC2)c2ccccc12)N1CCN(c2cccc(Cl)c2)CC1	6.31 µM (active)	
COc1ccc(C2CC(c3cccc(C(F)(F)F)c3)=NN2c2ccc(S(N)(=O)=O)cc2)cc1 (configuration not stated)		-28.1% [at 11.4 µM] (inactive)
COc1ccccc1CNc1nc(NCc2ccc(NC(C)=O)cc2)c2sccc2n1		-22.7% [at 11.4 µM] (inactive)
Cc1ccc(C)c(S(=O)(=O)N2CCN(Cc3ccc(O)c4ncccc34)CC2)c1	2.82 µM (active)	
Cc1nnc(N/N=C/c2ccccn2)[nH]c1=O	1.78 µM (active)	
Cc1onc(-c2c(Cl)cccc2Cl)c1C(=O)N/N=C(\N)COc1ccc(Cl)cc1	3.55 µM (active)	
COC(=O)c1ccc(Oc2nc(NC(C)C)nc(N(C)C)n2)cc1		-22.6% [at 11.4 µM] (inactive)
COc1ccccc1-c1cc2nc(-c3ccccc3)cc(N3CCN(C(=O)c4ccco4)CC3)n2n1	7.94 µM (active)	
C=CCc1cccc(/C=N/NC(=O)C(C)Nc2ccc(C)cc2)c1O (configuration not stated)	10 µM (active)	
CN(C)CCNc1ccc(CO)c2sc3ccc(O)cc3c(=O)c12	0.631 µM (active)	

SMILES	Potency	activity change, negative = inhibition
COc1cccc(OC)c1C(=O)OCC(=O)NC(=O)NCc1ccccc1		-4.44% [at 11.4 µM] (inactive)
CC(C)NC1CCC(Nc2ccnc3cc(Cl)ccc23)CC1 (configuration not stated)	17.8 µM (active)	
O=S(=O)([N-]c1nc2ccccc2nc1-[n+]1ccc(Cc2ccccc2)cc1)c1ccc(Br)s1	14.1 µM (active)	
COc1ccccc1N(CC(=O)NCCSCc1ccc(C)cc1)S(=O)(=O)c1ccccc1	22.4 µM (active)	
CN1CCN(c2ccc(S(=O)(=O)N3CCCCC3)cc2NC(=O)/C=C/c2ccc(Cl)c([N+](=O)[O-])c2)CC1		-27% [at 11.4 µM] (inactive)
O=C(NCCc1cn2ccccc2n1)c1cc(COc2ccc3ncccc3c2)on1	14.1 µM (active)	
CN1CCC[C@H]1CCNc1ccc2c(=O)c3ccccc3n(C)c2c1	inactive	
COc1ccc(Nc2oc(COc3ccccc3OC)nc2C#N)cc1	3.55 µM (active)	
CN1CCN(c2cc(-c3cc(O)c4ncccc4c3)ccn2)CC1	14.1 µM (active)	
CCOC(=O)c1cnc2ccc(OC)cc2c1Nc1ccc(N2CCN(C)CC2)cc1	inactive	
COc1ccccc1CNc1nc(NCc2cccc(OC)c2OC)c2sccc2n1	17.8 µM (active)	
CC1(C(=O)NCc2ccco2)CCN1C(=O)C1(c2ccccc2)CC1 (configuration not stated)		-4.65% [at 11.4 µM] (inactive)
Cc1cc(C(=O)CN2C(=O)c3ccccc3S2(=O)=O)c(C)n1C(C)C	0.562 µM (active)	
Clc1ccc(-c2cc(C3CCNCC3)[nH]n2)c(Cl)c1	inactive	
CN(Cc1ccccc1)C(=O)c1ccc(NC(=O)C2CCN(C(=O)OC(C)(C)C)CC2)cc1	7.08 µM (active)	
Cn1c(=O)c2cc(NC(=O)Nc3cccnc3)ccc2n1Cc1ccc(Cl)cc1	inactive	
COc1ccccc1NC(=S)NC(=O)c1ccc(Cn2cc(Br)cn2)cc1	inactive	
CCCc1nc(NC2CCCCC2)c(C#N)c2c1COC(C)(C)C2		-15.4% [at 11.4 µM] (inactive)
O=S(=O)(Cc1cc(NCc2ccccc2)nc(-c2ccccn2)n1)c1ccccc1	inactive	
CCCC(=O)NC(c1ccc(C)cc1)c1ccc2cccnc2c1O (configuration not stated)	2 µM (active)	
CC(=O)NC(c1cc(Cl)c2cccnc2c1O)C(C)C (configuration not stated)	0.794 µM (active)	
OCCNc1c2ccccc2nc2c(F)c(F)c(F)c(F)c12	7.94 µM (active)	
Cc1cc(=O)oc2c1c(C)nn2-c1cccc(Cl)c1		-12.8% [at 11.4 µM] (inactive)

— PubChem BioAssay AID1745847 (National Center for Advancing Translational Sciences (NCATS), 2022)
